Test [1] in a line: Nuclear factor erythroid 2-related factor 2/antioxidant responsive element (Nrf2/ARE) small molecule agonists: qHTS cell viability counter screen in human keratinocytes (AID 1919968; active = well fitted curve in the direction sought with a large enough effect in the repeat runs; an effect the other way counts as inactive or inconclusive; also: nearly all actives have a fitted effect of over 55% in size). In short, it runs like this:
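In human HaCaT keratinocytes stably expressing an ARE-driven luciferase, compound exposure lasted 23 h at 37 C under 5% CO2. Viable cells are quantified with a protease-based fluorogenic reagent (CellTiter-Fluor) read 1 h after addition.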
In general terms: In qHTS, concentration-response curves come from the screen itself.

In test [2] the target is Gonadotropin-releasing hormone receptor (Homo sapiens) (UniProt P30968). Description: Human gonadotropin-releasing hormone receptor (GnRHR) small molecule agonists, calcium flux assay in GnRHR-HEK293 cells (AID 1920063). Also: nearly all actives have a fitted effect of over 35% in size. The procedure, abridged: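 Intracellular calcium rise is the read-out: engineered human GnRHR HEK293 cells, dye-loaded, are exposed to DMSO-dissolved compounds and fluorescence at Ex/Em 480/540 is tracked for 3 min.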

For test [3], the target named is KiSS-1 receptor (Homo sapiens) (UniProt Q969F8). Description: Human kisspeptin (KISS1R) small molecule agonists, calcium flux assay in KISS1R-HEK293 cells (AID 1920064; active = well fitted curve in the direction sought with a large enough effect in the repeat runs; an effect the other way counts as inactive or inconclusive). In short, it runs like this: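 Concentration-response testing used 15 concentrations in triplicate on human KISS1R-expressing HEK293 cells. Calcium-dependent fluorescence (Ex/Em 480/540) was followed kinetically for 3 min after compound transfer.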
For orientation: Calcium assays in cells follow changes in intracellular calcium, usually with a dye or a luminescent sensor.

The nature of test [4]: G protein-coupled receptor (GPCR) small molecule agonists, calcium flux assay: HEK293 wild type cell line counter screen (AID 1920065). In short, it runs like this:
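Fluorescence intensity signals activation. After overnight (18 h) culture and a 1 h calcium dye load at 37 C, compounds are added by pin tool and the plate read at 480/540 nm for 3 min in 1 s steps.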

Test [5] can be described thus: p53 small molecule agonists, cell-based qHTS assay with human liver microsomes (AID 1963577). In short, it runs like this:
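p53RE-bla cells, 4,000/well, compound added after 5 h, with human liver microsomes 0.5 mg/mL and NADPH 0.5 mg/mL final; 16 h at 37 C, then LiveBLAzer 2 h RT, fluorescence.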

Test [6] can be described thus: p53 small molecule agonists, cell-based qHTS assay with rat liver microsomes (AID 1963578). The procedure, abridged:
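p53RE-bla cells, 4,000/well, pre-incubated 5 h, then given compounds plus rat liver microsomes (0.5 mg/mL final) and NADPH (0.5 mg/mL final). Incubation 16 h at 37 C; beta-lactamase reporter read by LiveBLAzer fluorescence after 2 h at room temperature.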

Test [7] is described as follows: p53 small molecule agonists, cell-based qHTS assay with human liver microsomes: qHTS cell viability counter screen (AID 1963579). Also: nearly all actives have a fitted effect of over 45% in size. In short, it runs like this: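 p53RE-bla cells, 4,000/well, dosed 5 hours after plating, with human liver microsomes (0.5 mg/mL final) plus NADPH (0.5 mg/mL final), 16 hours at 37 C. Viability read as CellTiter-Glo luminescence after 30 min at room temperature.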

Test [8] is described as follows: p53 small molecule agonists, cell-based qHTS assay with rat liver microsomes: qHTS cell viability counter screen (AID 1963580). Also: nearly all actives have a fitted effect of over 45% in size. The procedure, abridged: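 Counter screen for cytotoxicity under metabolic activation: rat liver microsomes and NADPH, 0.5 mg/mL final each, added with compounds to p53RE-bla HCT-116 cells; 16 h at 37 C, then ATP luminescence read.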
Test [9] in a line: p53 small molecule agonists, cell-based qHTS assay: qHTS cell viability counter screen (AID 1963581). Also: nearly all actives have a fitted effect of over 45% in size. In short, it runs like this:
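Luminescence from CellTiter-Glo, reflecting ATP content, serves as the cytotoxicity measure; it is taken after the 2 h reporter substrate step in HCT-116 p53RE-bla cells dosed for 16 h at 37 C.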

Test [10] is described as follows: p53 small molecule agonists, cell-based qHTS assay (AID 1963582; active = well fitted activation curve with a large enough effect in the signal ratio in the repeat runs, not every such curve was filed as active; the % refers to the signal ratio). In short, it runs like this:
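After plating, p53RE-bla cells sat 5 h in the incubator; compounds or DMSO vehicle were pinned in; a 16 h incubation at 37 C followed; FRET substrate was added and, 2 h later at RT, fluorescence was measured.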

Test [11] addresses 5-hydroxytryptamine receptor 2A (Homo sapiens) (UniProt P28223). Nature of the test: 5-hydroxytryptamine receptor 2A (HTR2A) small molecule antagonists, cell-based qHTS assay (AID 1963586). Also: nearly all actives have a fitted effect of over 45% in size. In short, it runs like this:
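CHO cells stably expressing human HTR2A were plated for 18 h at 37 C, then loaded with calcium dye for 1 h. Compounds were preincubated 5 min at room temperature before DOI (4 nM solution) was added. Kinetic fluorescence was read for 3 min.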

The target is the same in test [12]. Nature of the test: 5-hydroxytryptamine receptor 2A (HTR2A) small molecule agonists, cell-based qHTS assay (AID 1963587). Also: nearly all actives have a fitted effect of over 30% in size. The procedure, abridged:
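HTR2A-CHO cells, plated 18 h at 37 C/5% CO2, dye-loaded 1 h at 37 C; compounds in DMSO added by pin tool (agonist mode). Intracellular calcium flux read as kinetic fluorescence on FDSS over 2 min at 1 s intervals.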

Test [13] has as its target Muscarinic acetylcholine receptor M1 (Homo sapiens) (UniProt P11229). Description: Cholinergic receptor muscarinic 1 (CHRM1) small molecule antagonists, cell-based qHTS assay (AID 1963588). Also: nearly all actives have a fitted effect of over 40% in size. Also: potency is read from the fitted curve at half-maximal effect. The procedure, abridged: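 Compounds were tested at 15 concentrations in three independent runs. Dye-loaded CHRM1-CHO cells were exposed 5 min at room temperature before stimulation by acetylcholine added at 50nM. Intracellular calcium was read kinetically on FDSS for 3 min.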

In test [14] the target is Beta-2 adrenergic receptor (Homo sapiens) (UniProt P07550). Description: Adrenergic beta2 receptor (ADRB2) small molecule antagonists, cell-based qHTS assay (AID 1963592). Also: series mostly up to about 92 µM; nearly all actives have a fitted effect of over 50% in size. In short, it runs like this: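 Assay format: CHO-ADRB2 cells, 18-20hr seeding at 37C/5% CO2, then compound plus 1nM isoproterenol agonist mix for 0.5hr RT. Homogeneous time-resolved fluorescence cAMP detection after 1hr, expressed as 665/615 nm ratio.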

In test [15] the target is D(2) dopamine receptor (Homo sapiens) (UniProt P14416). Description: Dopamine D2 receptor (DRD2) small molecule antagonists, cell-based qHTS assay (AID 1963595; active = well fitted inhibition curve with a large enough effect in the signal ratio in the repeat runs, with a control signal flat; the % refers to the signal ratio). In short, it runs like this: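 HEK293 cells stably expressing DRD2, preincubated with 0.1 mM Ro20-1724 and compounds 10 min, were stimulated with 200 nM NKH477 plus 12 nM quinpirole for 30 min at room temperature; cAMP measured by HTRF (665/620 nm).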

The target of test [16] is Muscarinic acetylcholine receptor M1 (Homo sapiens) (UniProt P11229). Nature of the test: Cholinergic receptor muscarinic 1 (CHRM1) small molecule agonists, cell-based qHTS assay (AID 1963589). Also: nearly all actives have a fitted effect of over 35% in size. The procedure, abridged: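 Fluorescent calcium dye reports M1 activation in stably transfected CHO cells. Compounds, 15 concentrations, added after 1 h dye loading at 37 C; kinetic reading at 1 sec intervals.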

A short description of test [17]: cAMP Responsive Elements (CRE) small molecule antagonists, cell-based qHTS assay (AID 1963591; active = well fitted inhibition curve with a large enough effect in the signal ratio in the repeat runs, not every such curve was filed as active; the % refers to the signal ratio). In short, it runs like this: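 Stimulation used NKH477 at a final 0.25 uM for 3 h in compound-treated CRE-bla HEK293T cells, seeded 18 h beforehand. Reporter activity was measured with LiveBLAzer B/G FRET substrate after 2 h at room temperature.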
Test [18] deals with D(2) dopamine receptor (Homo sapiens) (UniProt P14416). Description: Dopamine D2 receptor (DRD2) small molecule agonists, cell-based qHTS assay (AID 1963594). Also: nearly all actives have a fitted effect of over 35% in size. In short, it runs like this: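 HEK293 cells stably expressing DRD2 were cultured 24 h at 37 C, then given Ro20-1724 (0.1 mM final) and compounds for 10 min at room temperature. NKH477 (200nM) was then added for 30 min. cAMP was read by HTRF.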

A short description of test [19]: cAMP Responsive Elements (CRE) small molecule agonists, cell-based qHTS assay (AID 1963590). The procedure, abridged:
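Compound exposure lasted 3 h at 37 C/5% CO2 in CRE-bla HEK 293T cells grown in assay medium with 10% dialyzed FBS and 25 mM HEPES. Reporter signal came from LiveBLAzer B/G FRET substrate, 2 h, room temperature.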

Test [20] addresses Beta-2 adrenergic receptor (Homo sapiens) (UniProt P07550). Description: Adrenergic beta2 receptor (ADRB2) small molecule agonists, cell-based qHTS assay (AID 1963593).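 Also: CHO cells stably overexpressing human ADRB2.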 The procedure, abridged: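 CHO cells stably over-expressing ADRB2 were plated overnight at 37C, then dosed with compounds plus a stimulation mix containing 100uM IBMX and 25uM Ro-20-1724 for 0.5hr at room temperature. cAMP was measured by HTRF competition, 1hr.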

A number with no mark means an inactive call. Results filed as inconclusive are left out. Calls of active or inactive are those of the source. Unless noted, calls follow the shape of the full dose curve.

The results in this text go back to PubChem BioAssay (Tox21).
% is scaled to controls: 0 for no effect and ±100 for the full control effect.

Chain of KiSS-1 receptor (Homo sapiens) (Q969F8 whole entry, looked up): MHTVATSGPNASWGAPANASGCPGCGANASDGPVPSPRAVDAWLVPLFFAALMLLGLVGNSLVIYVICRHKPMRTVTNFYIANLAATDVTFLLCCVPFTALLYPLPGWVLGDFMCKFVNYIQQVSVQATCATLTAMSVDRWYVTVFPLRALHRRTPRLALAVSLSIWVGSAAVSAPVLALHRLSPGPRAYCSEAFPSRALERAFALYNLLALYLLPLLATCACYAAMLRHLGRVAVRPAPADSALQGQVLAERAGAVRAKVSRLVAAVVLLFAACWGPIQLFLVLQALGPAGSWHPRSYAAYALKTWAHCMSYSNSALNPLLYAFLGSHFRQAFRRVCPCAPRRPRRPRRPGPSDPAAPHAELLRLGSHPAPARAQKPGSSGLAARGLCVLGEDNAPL
Chain of Muscarinic acetylcholine receptor M1 (Homo sapiens) (P11229 whole entry, looked up): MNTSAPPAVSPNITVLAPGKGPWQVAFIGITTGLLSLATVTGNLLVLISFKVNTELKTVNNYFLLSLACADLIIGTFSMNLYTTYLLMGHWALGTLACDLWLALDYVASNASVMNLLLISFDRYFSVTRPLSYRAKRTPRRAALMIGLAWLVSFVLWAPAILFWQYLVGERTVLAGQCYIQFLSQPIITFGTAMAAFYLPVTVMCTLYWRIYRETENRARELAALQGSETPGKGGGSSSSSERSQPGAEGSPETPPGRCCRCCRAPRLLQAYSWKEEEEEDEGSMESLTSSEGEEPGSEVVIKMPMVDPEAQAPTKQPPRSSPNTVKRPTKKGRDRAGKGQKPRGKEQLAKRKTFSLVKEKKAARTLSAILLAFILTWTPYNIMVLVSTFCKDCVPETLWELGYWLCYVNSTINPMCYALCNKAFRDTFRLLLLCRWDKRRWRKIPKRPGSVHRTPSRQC
Chain of Beta-2 adrenergic receptor (Homo sapiens) (P07550 whole entry, looked up): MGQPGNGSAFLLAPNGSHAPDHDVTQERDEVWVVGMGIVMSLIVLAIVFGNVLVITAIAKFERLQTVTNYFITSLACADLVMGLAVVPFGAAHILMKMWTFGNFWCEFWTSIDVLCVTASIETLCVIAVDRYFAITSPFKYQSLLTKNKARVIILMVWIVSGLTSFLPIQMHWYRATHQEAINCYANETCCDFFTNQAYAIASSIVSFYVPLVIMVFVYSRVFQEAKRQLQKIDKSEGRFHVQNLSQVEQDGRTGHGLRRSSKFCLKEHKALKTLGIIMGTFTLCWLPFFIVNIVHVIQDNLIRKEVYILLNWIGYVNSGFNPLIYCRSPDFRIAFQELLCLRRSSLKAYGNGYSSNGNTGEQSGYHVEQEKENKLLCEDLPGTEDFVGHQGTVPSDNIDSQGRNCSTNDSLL
Chain of 5-hydroxytryptamine receptor 2A (Homo sapiens) (P28223 whole entry, looked up): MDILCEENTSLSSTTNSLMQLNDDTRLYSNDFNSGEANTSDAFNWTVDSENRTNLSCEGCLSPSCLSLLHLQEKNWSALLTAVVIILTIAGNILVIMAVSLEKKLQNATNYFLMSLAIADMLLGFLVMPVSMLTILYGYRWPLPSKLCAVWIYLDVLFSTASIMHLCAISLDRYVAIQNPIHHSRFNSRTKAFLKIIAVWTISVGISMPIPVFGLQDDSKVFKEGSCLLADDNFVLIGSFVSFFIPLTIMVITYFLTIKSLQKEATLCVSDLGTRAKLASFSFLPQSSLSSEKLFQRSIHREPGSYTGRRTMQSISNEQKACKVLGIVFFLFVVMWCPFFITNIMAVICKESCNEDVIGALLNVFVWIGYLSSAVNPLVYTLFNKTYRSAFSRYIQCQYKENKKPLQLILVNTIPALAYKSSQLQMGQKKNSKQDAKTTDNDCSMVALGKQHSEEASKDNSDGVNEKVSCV
Chain of D(2) dopamine receptor (Homo sapiens) (P14416 whole entry, looked up): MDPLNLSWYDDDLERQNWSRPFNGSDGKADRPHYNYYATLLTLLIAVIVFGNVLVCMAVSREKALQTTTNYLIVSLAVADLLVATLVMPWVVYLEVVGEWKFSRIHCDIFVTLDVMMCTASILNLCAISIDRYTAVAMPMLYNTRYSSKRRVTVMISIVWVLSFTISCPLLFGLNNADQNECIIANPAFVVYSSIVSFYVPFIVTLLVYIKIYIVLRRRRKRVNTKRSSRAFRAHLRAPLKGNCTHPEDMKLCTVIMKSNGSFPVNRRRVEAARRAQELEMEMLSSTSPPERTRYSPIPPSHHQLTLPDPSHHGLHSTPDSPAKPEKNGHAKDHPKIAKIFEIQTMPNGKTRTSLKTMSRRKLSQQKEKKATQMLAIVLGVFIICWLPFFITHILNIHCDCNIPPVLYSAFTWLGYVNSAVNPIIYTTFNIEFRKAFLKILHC
Chain of Gonadotropin-releasing hormone receptor (Homo sapiens) (P30968 whole entry, looked up): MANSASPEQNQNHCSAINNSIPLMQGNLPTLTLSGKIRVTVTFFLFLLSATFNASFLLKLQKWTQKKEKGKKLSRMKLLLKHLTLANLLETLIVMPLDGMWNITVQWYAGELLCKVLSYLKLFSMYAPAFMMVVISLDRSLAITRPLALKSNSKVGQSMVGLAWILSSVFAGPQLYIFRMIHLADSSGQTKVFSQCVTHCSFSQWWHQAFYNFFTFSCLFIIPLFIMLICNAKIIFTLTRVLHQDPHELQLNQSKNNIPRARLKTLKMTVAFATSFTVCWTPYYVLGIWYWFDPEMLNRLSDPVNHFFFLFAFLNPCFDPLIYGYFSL

For `C=C(C)C(=O)OCCOCCOCCOCCOC(=O)C(=C)C`, the Potency entry in test [1], in [2], in test [3], in test [4], in [5] and in test [6] was “inactive” in each case. Besides, the Potency entry in test [7], in [8], in test [9], in [10], in [11] and in test [12] was “inactive” each time. Also, the Potency result in test [13], in [14] and in test [15] was “inactive” in each case.
As to `CCCC(C)C(=O)O` (configuration not stated), the Potency result in test [1], in test [2], in [3], in [4], in test [5] and in test [6] was “inactive” each time. Further, the Potency result in test [7], in test [8], in test [9], in test [10], in test [11] and in [13] was “inactive” in each case. The Potency result in test [16], in [17], in [14], in test [18] and in [15] was “inactive” throughout.
As for `COCCOC[C@H](CC1(C(=O)NC2CCC(C(=O)O)CC2)CCCC1)C(=O)Oc1ccc2c(c1)CCC2` (some centres not stated), the Potency result in test [1], in [2], in test [3], in test [4], in test [5] and in test [6] was “inactive” in each case. Also, the Potency entry in [7], in [8], in test [9], in [10], in test [11] and in [16] was “inactive” in each case. Further, the Potency result in test [19], in [14], in [18] and in test [15] was “inactive” throughout.
Regarding `O=C(Oc1ccccc1)Oc1ccccc1`, the Potency entry in [1], in [2], in test [3], in test [4], in test [5] and in test [6] was “inactive” throughout. The Potency result in [7], in test [8], in [9], in test [10], in test [12] and in test [13] was “inactive” each time. The Potency entry in test [16], in test [19], in [18] and in test [15] was “inactive” in each case.
Regarding `c1ccc(-c2ccccn2)nc1`, the Potency entry in [1], in test [2], in [3], in [4], in test [5] and in test [6] was “inactive” in each case. Also, the Potency entry in [7], in test [8], in test [9], in test [10], in test [11] and in test [13] was “inactive” each time. The Potency result in test [16], in test [19], in test [17], in test [14], in test [20] and in [18] was “inactive” throughout. In addition, in [15], the Potency result is “inactive”.
As to `O=C(O)c1ccccc1Nc1cc(Cl)ccc1C(=O)O`, the activity change, negative = cytotoxicity in test [1] was 0.544% [at 19 µM]; in test [7] it was -16.4% [at 13.5 µM]; in test [8] it was -20.9% [at 13.5 µM]; in test [9], -5.7% [at 13.5 µM]. In test [2], the activity change was -1.18% [at 11.8 µM, active compounds read high]. The activation is 0.0094% [at 15.8 µM] in test [3]; -0.251% [at 11.8 µM] in test [4]; -15.2% [at 13.5 µM] in test [5]; -10.2% [at 13.6 µM] in test [6]; 1.24% [at 13.5 µM] in test [10]; 0.0185% [at 15.8 µM] in [16]. The activation in test [19] was -0.0043% [at 19 µM]; in test [20] it was -0.399% [at 19 µM]. Moreover, the activity, negative = inhibition was 13.3% [at 12.7 µM] in test [11] and 22.2% [at 12.6 µM] in test [13]. The results for the activity change, negative = inhibition in test [14] and in [15] were 5.54% [at 19 µM] and -1.66% [at 18.9 µM], respectively.
`Nc1cccc([N+](=O)[O-])c1`: the Potency entry in test [1], in [2], in [3], in test [4], in test [5] and in test [6] was “inactive” in each case. Further, the Potency entry in test [7], in test [8], in test [9], in test [10], in test [11] and in test [12] was “inactive” throughout. Moreover, the Potency result in [19], in test [20], in test [18] and in test [15] was “inactive” throughout. Further, the Potency in test [13] is 130 nM (active).
